Screening data deposited in PubChem BioAssay by National Center for Advancing Translational Sciences (NCATS).
An excerpt weighted towards active compounds, which were near 9.2% of everything screened.
HTT ATP protect – protects HTT-Q103 PC12 cells, measured by ATP; Potency, µM (top dose mostly 56.4 µM), for inactives: cytoprotection (ATP increase), usual class: activators; PC12 HTT-Q103 induced, cytoprotection, ATP luminescence, 40 h; 230,000 tested, 0.14% active; AID 1471; active means well fitted curve in the direction sought with a large enough effect; inconclusive means small, poorly fitted or top-dose-only effect, or another doubt; inactive means no such curve, though single readings can be large; an effect the other way counts as inactive or inconclusive; further: % of control where 0% means no effect; nearly all actives have a fitted effect of over 45% in size
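PC12 cells stably carrying ecdysone-inducible Htt exon 1 (Q103)–GFP were induced with 100 nM tebufenozide (final) alongside library compounds in a dose series. Cytoprotection was scored as retained ATP by ATPlite luminescence.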
Lamin A splicing – changes lamin A minigene splicing in HeLa cells; 200,000 tested, 0.01% active; Potency, µM (titrated, usually from 46.1 µM), without a hit: at the highest dose ratio change, negative = inhibition, most hits filed as inhibitors; HeLa LMNA splicing GFP/RFP minigene ratio, 48 h; active means well fitted inhibition curve with a large enough effect in the signal ratio, with a control signal flat, not every such curve was filed as active; inconclusive means small, poorly fitted or top-dose-only effect, or effect the other way, or a change in a side signal; the % refers to the signal ratio; further: on the % scale 0 is the no-effect control and ±100 the full control effect
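S3 HeLa stable clones carrying a lamin A-EGFP splicing minigene plus DsRed2 were seeded at 600 cells/well in Opti-MEM with 2% FBS, pin-dosed and incubated 48 h at 37°C. Acumen cytometry (488 nm) gave the GFP/RFP total-intensity ratio.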
KDM4E inh – inhibitors of human JMJD2E histone demethylase. B2RXH2. JMJD2E catalytic domain, FDH-coupled NADH fluorescence (FDH is formaldehyde dehydrogenase). Potency, µM (highest dose often 57.1 µM), for the others: at the top dose activity change, negative = inhibition, most hits filed as inhibitors. 230,000 tested, 1.6% active. AID 2147;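 further: 0% = wells with enzyme and -100% = buffer wells without enzyme; nearly all actives have a fitted effect of over 50% in size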
HttQ103 aggreg – reduces HttQ103-GFP aggregates in PC12 cells | PC12 HttQ103-GFP aggregates, Acumen cytometry, 40 h | Potency, µM (series often up to 46.1 µM), without a hit: at the highest dose activity change, negative = inhibition, actives largely listed as inhibitors | 220,000 tested, 1.1% active; active means well fitted curve in the direction sought with a large enough effect; inconclusive means small, poorly fitted or top-dose-only effect, or another doubt; inactive means no such curve, though single readings can be large; an effect the other way counts as inactive or inconclusive; further: on the % scale 0 is the no-effect control and ±100 the full control effect; nearly all actives have a fitted effect of over 60% in size
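PC12/HTTQ103-GFP, ecdysone-inducible; teb 100 nM; cpd qHTS titration; GFP aggregates read on laser cytometer, Ex 488/Em 500-530 nm.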
HPGD block – blocks human HPGD enzyme activity | 150,000 tested, 4.3% active | P15428 | Potency, µM, for inactives: at the highest dose activity change, negative = inhibition, usual class: inhibitors | purified HPGD, NADH fluorescence kinetic, PGE2 substrate; further: on the % scale 0 is the no-effect control and ±100 the full control effect
Target sequence (P15428 whole entry, looked up): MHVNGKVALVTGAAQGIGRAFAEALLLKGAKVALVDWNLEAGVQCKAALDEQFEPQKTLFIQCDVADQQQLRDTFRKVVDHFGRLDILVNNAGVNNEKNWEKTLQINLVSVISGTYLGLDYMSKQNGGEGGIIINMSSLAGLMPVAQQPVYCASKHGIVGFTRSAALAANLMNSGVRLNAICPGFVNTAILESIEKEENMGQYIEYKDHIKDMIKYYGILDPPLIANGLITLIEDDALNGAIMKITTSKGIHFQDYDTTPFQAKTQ
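NADH formation kinetics: reaction with 30 uM PGE2 and 1 mM NAD+ (final), 20 nM enzyme, Tris-HCl pH 8 with Tween 20, after 15 min compound preincubation at room temperature. Fluorescence change, last versus first of five reads.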
ALDH1A1 inh – ALDH1A1 (human) enzyme inhibition. P00352. Purified ALDH1A1, NADH fluorescence, propionaldehyde substrate. Potency, µM (doses to about 75.3 µM), for inactives: at the highest dose activity, negative = inhibition, hits mostly inhibitors. 220,000 tested, 7.3% active. AID 1030;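 further: plate controls were no enzyme wells and a reference inhibitor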
Active calls of the source: *; ? = inconclusive; / = no result given; [ ] = dose if it differs, or a comment. Unless noted, the call rests on the fitted dose curve; in most records, active means well fitted inhibition curve with a large enough effect (not every such curve was filed as active); inconclusive means small, poorly fitted or top-dose-only effect, or another doubt; inactive means no such curve, though single readings can be large or run the other way. Potency means the concentration at half of the fitted maximal effect.

SMILES	HTT ATP protect	Lamin A splicing	KDM4E inh	HttQ103 aggreg	HPGD block	ALDH1A1 inh
Cn1cccc1C(=O)N1CCC2(CCCN(Cc3ccc(C#N)cc3)C2)CC1	-43%	/	/	/	-2%	-14%
O=C(CN1C(=O)C2CC=CCC2C1=O)Nc1ccc(S(=O)(=O)N2CCOCC2)cc1 (stereo unspecified)	-9%	?	10%	0%	/	7%
CCOC(=O)c1c(NC(=O)c2ccccc2Cl)sc2c1CCCC2	/	-29%[46 µM]	/	/	/	/
O=C(CCc1ccc(S(=O)(=O)NCc2ccccc2)cc1)NCc1ccco1	/	?	4%	4%	-15%	?
C=CCn1cc(/C=N/NC(=O)COc2cccc3cccnc23)c2ccccc21	3%[1.9 µM]	-10%	?	4%	-10%	18µM*
Cc1nnc(SCCn2c(Br)nc3c2c(=O)[nH]c(=O)n3C)s1	6%[0.074 µM]	1%	3%	10%	-14%	7.9µM*
COc1cc2c3c(c1)C1(C(=O)N3C(C)(C)C=C2C)C(C#N)=C(N)Oc2cc(C)oc(=O)c21 (stereo unspecified)	-9%	?	2%	10%	-9%	4µM*
Cc1cnc(CNc2ncncc2-c2c(C)noc2C)cn1	-46%	?	/	/	/	-3%
O=C(CCC(=O)N1CCN(c2ccc(O)cc2)CC1)c1cccs1	12%[10 µM]	/	?	31%[9.22 µM]	/	/
Nc1c(-c2cccc(Cl)c2)cnn1-c1cccc(C(F)(F)F)c1	-13%	-10%	-7%	-17%	13µM*	-11%
CC(Oc1ccccc1)C(=O)Nc1cccc(F)c1 (stereo unspecified)	-5%	1%	0%	-1%	-4%	-3%
CCCCC1CCC(C(=O)N2CCOCC2)CC1 (stereo unspecified)	/	3%	-2%	13%	16µM*	9%
CC(Sc1nnc(-c2ccccc2)c(-c2ccccc2)n1)C(=O)N1CCc2ccccc21 (stereo unspecified)	17%[10 µM]	-22%	-1%	2%	/	7.1µM*
O=C(COC(=O)CCCNC(=O)c1ccc(Cl)cc1)NCc1ccccc1Cl	4%	15%	-4%	24%	?	4.5µM*
Cc1noc(C)c1COC(=O)c1ccc2c(c1)S(=O)(=O)c1ccccc1C2=O	-36%	1%	2%	4%	28µM*	13µM*
COc1ccc(NC(C)=O)cc1C#N	-20%	-10%[46 µM]	-2%	14%	/	3.2µM*
Cc1ccc(S(=O)(=O)/N=C2/C=C(Sc3ncn[nH]3)C(=O)c3ccccc32)c(C)c1	-19%[10 µM]	?	8.9µM*	5µM*	1.4µM*	13µM*
c1cc2c(cc1Cn1cnnn1)OCO2	12%[10 µM]	11%	?	3%	-13%	4%
Cc1sc(NC(=O)c2sc3nc4c(C)cccc4cc3c2N)c(C#N)c1C	-68%	1%	?	?	7.1µM*	2.8µM*
CC(C)NC(=O)c1ccc2c(=O)n(CC3CCCO3)c(=S)[nH]c2c1 (stereo unspecified)	-42%	/	8%	-16%	/	1.4µM*
Cc1ccc(S(=O)(=O)Cc2sc3ccccc3[n+]2C)cc1	30%	9%	?	-21%	22µM*	?
COc1ccc(S(=O)(=O)N(C(C)=O)c2ccc3oc(=O)sc3c2)cc1	4%[10 µM]	?	-19%	?	20µM*	?
C/C(=N/NC1=NCCN1)c1cn(C2=NCCN2)nc1C	1%[10 µM]	/	/	/	-5%	-9%[13.5 µM]
CCC(=O)N1CCc2cc(S(=O)(=O)NCCC(=O)N3CCc4ccccc4C3)ccc21	-92%	?	6%	?	-1%	18µM*
O=C(c1cccc(F)c1)N1CCC2(CC1)CCN(c1cccc(-c3ccccc3)c1)CC2	23%	/	/	/	-16%	?
COc1ccc(CC(=O)NNC(=S)Nc2ccccc2)cc1Cl	-11%	/	3%	18%	/	?
c1ccc(CCc2nn3c(Cn4nnc5ccccc54)nnc3s2)cc1	17%[10 µM]	18%	-14%	-22%	10µM*	3.5µM*
CCOC(=O)c1ccc(NC(=O)CC2C(=O)OCCN2CC)cc1 (stereo unspecified)	/	-21%[46 µM]	-2%	6%	/	1.4µM*
